PubChem BioAssay (Tox21)
Unmarked numbers belong to inactive results. Results filed as inconclusive are left out. Where a call stands in place of a potency, no number is given. Calls of active or inactive are those of the source. Unless noted, the call rests on the fitted dose curve; in most records, active means well fitted curve in the direction sought with a large enough effect in the repeat runs; inconclusive means weak or mixed curves; inactive means no such curve, though single readings can be large; an effect the other way counts as inactive or inconclusive.

Assays:
[1] = qHTS assay to identify small molecule antagonists of the estrogen related receptor (ERR) signaling pathway from Tox21 library - cell viability counter screen (AID 1224834); further: nearly all actives have a fitted effect of over 30% in size; further: potency means the concentration at half of the fitted maximal effect
Summary of the method: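 Compounds in DMSO were pinned onto ERR cells that had been incubated for 6 h, and the plates were held at 37 C for 17.5 h. CellTiter-Fluor reagent was then added and fluorescence was measured after 30 min.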

[2] = target: Luciferin 4-monooxygenase (Photinus pyralis) (UniProt P08659); test: qHTS assay to identify small molecule inhibitors of firefly luciferase (AID 1224835); further: nearly all actives have a fitted effect of over 25% in size; further: potency means the concentration at half of the fitted maximal effect
Chain of Luciferin 4-monooxygenase (Photinus pyralis) (P08659 whole entry, looked up): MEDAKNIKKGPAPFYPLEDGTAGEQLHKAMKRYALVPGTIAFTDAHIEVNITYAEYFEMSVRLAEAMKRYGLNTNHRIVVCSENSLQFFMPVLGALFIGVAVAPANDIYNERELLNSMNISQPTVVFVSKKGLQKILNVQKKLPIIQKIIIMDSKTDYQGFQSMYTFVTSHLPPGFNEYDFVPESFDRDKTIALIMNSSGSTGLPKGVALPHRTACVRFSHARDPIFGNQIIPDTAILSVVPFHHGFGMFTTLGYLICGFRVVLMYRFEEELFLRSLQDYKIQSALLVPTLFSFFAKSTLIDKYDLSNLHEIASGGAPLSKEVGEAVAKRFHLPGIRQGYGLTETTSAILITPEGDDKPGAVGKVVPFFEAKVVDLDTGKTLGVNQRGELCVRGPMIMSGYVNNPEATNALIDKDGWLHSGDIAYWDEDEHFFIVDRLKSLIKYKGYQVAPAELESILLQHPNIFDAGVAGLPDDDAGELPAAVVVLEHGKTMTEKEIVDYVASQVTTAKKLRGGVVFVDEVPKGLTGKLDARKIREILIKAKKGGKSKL
Summary of the method: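 Inhibition of purified Photinus luciferase is measured by luminescence. Substrate levels (D-luciferin, ATP) sit at their KM values. Each compound is tested in a concentration series.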

[3] = qHTS assay to identify small molecule agonists of the constitutive androstane receptor (CAR) signaling pathway - cell viability counter screen (AID 1224836); further: nearly all actives have a fitted effect of over 45% in size; further: potency means the concentration at half of the fitted maximal effect
Summary of the method: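 23 h treatment, 37 C, 5% CO2. Cell line: HepG2 stably expressing hCAR with a CYP2B6-2.2kb construct. Co-treatment: PK11195, 0.75 uM final. Read-out: CellTiter-Fluor fluorescence intensity.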

[4] = qHTS assay to identify small molecule antagonists of the constitutive androstane receptor (CAR) signaling pathway - cell viability counter screen (AID 1224837); further: nearly all actives have a fitted effect of over 45% in size; further: potency means the concentration at half of the fitted maximal effect
Summary of the method: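 Cells are seeded, rested 4 hr at 37 C/5% CO2, dosed with compound (15-point series) and 50 nM CITCO, incubated a further 23 hr, and then CellTiter-Fluor reagent is added before fluorescence is read. The line is HepG2 with stable hCAR and CYP2B6-2.2kb.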

[5] = target: Nuclear receptor subfamily 1 group I member 3 (Homo sapiens) (UniProt Q14994); test: qHTS assay to identify small molecule agonists of the constitutive androstane receptor (CAR) signaling pathway (AID 1224839);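 further: HepG2 cells stably carrying human CAR and a CYP2B6 luciferase reporter; nearly all actives have a fitted effect of over 15% in size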
Chain of Nuclear receptor subfamily 1 group I member 3 (Homo sapiens) (Q14994 whole entry, looked up): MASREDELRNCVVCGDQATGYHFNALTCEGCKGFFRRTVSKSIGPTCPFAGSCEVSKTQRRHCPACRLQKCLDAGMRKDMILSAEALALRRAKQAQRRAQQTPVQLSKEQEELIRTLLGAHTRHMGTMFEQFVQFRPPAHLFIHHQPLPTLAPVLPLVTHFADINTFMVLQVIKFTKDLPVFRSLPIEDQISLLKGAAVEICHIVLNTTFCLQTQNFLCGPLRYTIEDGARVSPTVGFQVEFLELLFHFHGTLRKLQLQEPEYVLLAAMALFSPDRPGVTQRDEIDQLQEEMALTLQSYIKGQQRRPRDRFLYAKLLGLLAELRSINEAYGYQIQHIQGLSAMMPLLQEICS
Summary of the method: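 Compounds tested at 15 concentrations on HepG2 cells stably harbouring hCAR and CYP2B6-2.2kb reporter constructs, co-treated with PK11195 (0.75 uM final), 24 h at 37 C; luminescent reporter signal quantified.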

[6] = qHTS assay to identify small molecule antagonists of the estrogen related receptor signaling pathway with the pleiotropic PPARgamma coactivator (PGC) from Tox21 10K library (AID 1224841; call rule not given here; further: actives are mostly falling curves and most rising ones were filed inactive; nearly all actives have a fitted effect of over 50% in size)
Summary of the method: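 Cells stably carrying the PGC/ERR reporter, seeded at 2,000 per well, received pin-transferred compounds 6 h post-plating. Exposure lasted 18 h at 37 C. Signal: One-Glo luminescence.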

[7] = qHTS assay to identify small molecule agonists of the estrogen related receptor signaling pathway with the pleiotropic PPARgamma coactivator (PGC) from Tox21 10K library (AID 1224842); further: nearly all actives have a fitted effect of over 15% in size
Summary of the method: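 Luminescence from One-Glo (30 min, room temperature) measured after PGC/ERR cells had 18 h at 37 C with pinned compound (23 nL in DMSO). Cells had been seeded at 2,000 per well and pre-incubated 6 h.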

[8] = target: Thyrotropin receptor (Homo sapiens) (UniProt P16473); test: qHTS assay to identify small molecule agonists of the thyroid stimulating hormone receptor (TSHR) signaling pathway (AID 1224843; calls by dose curve; further: nearly all actives have a fitted effect of over 45% in size)
Chain of Thyrotropin receptor (Homo sapiens) (P16473 whole entry, looked up): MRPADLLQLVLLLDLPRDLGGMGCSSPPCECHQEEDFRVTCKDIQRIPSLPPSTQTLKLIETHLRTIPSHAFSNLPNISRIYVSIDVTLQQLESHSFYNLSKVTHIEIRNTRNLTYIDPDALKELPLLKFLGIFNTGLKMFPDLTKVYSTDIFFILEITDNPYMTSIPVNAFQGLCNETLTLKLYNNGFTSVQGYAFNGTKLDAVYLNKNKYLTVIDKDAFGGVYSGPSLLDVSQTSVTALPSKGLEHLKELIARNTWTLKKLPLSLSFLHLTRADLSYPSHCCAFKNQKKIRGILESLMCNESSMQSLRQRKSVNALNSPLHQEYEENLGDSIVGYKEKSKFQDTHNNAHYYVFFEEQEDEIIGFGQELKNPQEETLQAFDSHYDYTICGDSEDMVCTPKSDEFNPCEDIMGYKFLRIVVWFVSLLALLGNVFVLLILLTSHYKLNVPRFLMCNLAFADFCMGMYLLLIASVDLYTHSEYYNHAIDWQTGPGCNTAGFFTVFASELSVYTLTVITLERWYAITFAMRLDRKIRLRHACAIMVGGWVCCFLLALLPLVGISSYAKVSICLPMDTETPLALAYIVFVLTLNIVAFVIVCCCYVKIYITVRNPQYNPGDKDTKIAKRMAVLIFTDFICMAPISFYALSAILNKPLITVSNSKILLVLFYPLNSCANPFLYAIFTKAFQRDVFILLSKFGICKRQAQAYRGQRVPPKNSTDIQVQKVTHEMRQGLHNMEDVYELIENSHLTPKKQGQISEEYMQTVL
Summary of the method: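 A cell-based cAMP HTRF format was run in TSHR-transfected HEK293 cells, 800 per well. Treatment: 30 min, room temperature. Detection: 1 h with labelled cAMP and anti-cAMP cryptate. Concentration-response over 15 points, three replicates.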

[9] = qHTS assay to identify small molecule agonists of the hypoxia (HIF-1) signaling pathway - cell viability counter screen (AID 1224844; calls by dose curve; further: nearly all actives have a fitted effect of over 50% in size; further: potency means the concentration at half of the fitted maximal effect)
Summary of the method: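 Viability counter screen: HRE-bla ME-180 cells plated 5 hrs before compound addition, treated 17 hrs at 37C and 5% CO2, then CellTiter-Glo added after the FRET reporter read; luminescence after 30 min.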

[10] = qHTS assay to identify small molecule agonists of H2AX (AID 1224845; active means well fitted activation curve with a large enough effect in the signal ratio in the repeat runs, not every such curve was filed as active; the % refers to the signal ratio; further: potency means the concentration at half of the fitted maximal effect)
Summary of the method: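 Phospho-H2AX Ser139 measured by HTRF (ex 320 nm; em 665 and 620 nm) after 24 hr antibody incubation. Compounds, 15 concentrations, 0.76% DMSO, were applied to CHO-K1 cells for 3hr at 37C before lysis.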

[11] = qHTS assay to identify small molecule agonists of the hypoxia (HIF-1) signaling pathway (AID 1224846; active means well fitted activation curve with a large enough effect in the signal ratio in the repeat runs, not every such curve was filed as active; the % refers to the signal ratio)
Summary of the method: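 Agonist mode reporter screen. ME-180 cells stably expressing bla under HRE control received test compounds in DMSO for 17 hrs (37C, 5% CO2), and beta-lactamase activity was then detected with the CCF4-AM FRET substrate.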

[12] = qHTS assay to identify small molecule agonists of H2AX - cell viability counter screen (AID 1224847; calls by dose curve; further: top concentration of the series differs between compounds; nearly all actives have a fitted effect of over 30% in size)
Summary of the method: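 Compounds tested at 15 concentrations were incubated 3 hr at 37C with wild-type CHO-K1 cells; cellular ATP-based luminescence (CellTiter-Glo) indicated viability.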

[13] = qHTS assay to identify small molecule antagonists of the estrogen related receptor (ERR) signaling pathway from Tox21 library (AID 1224848); further: nearly all actives have a fitted effect of over 50% in size
Summary of the method: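 ERR cell line, 2,000 cells/well. 6 h settle, then compound (DMSO) added; 18 h at 37 C; ONE-Glo luminescence after 30 min RT.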

[14] = qHTS assay to identify small molecule agonists of the estrogen related receptor (ERR) signaling pathway from Tox21 library (AID 1224849; calls by dose curve; further: nearly all actives have a fitted effect of over 15% in size); details: ERR reporter cell line, ONE-Glo luciferase, 18 h; at 92.4 µM (top of the series) unless noted
Summary of the method: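 Quantitative HTS in agonist format: NTP ERR cell line, compounds transferred in DMSO after 6 h plating, 18 h incubation at 37 C, ONE-Glo luminescence endpoint.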

[15] = qHTS RealTime-Glo MT Cell Viability Assay in HepG2 cells - 24 hour (AID 1224867); further: nearly all actives have a fitted effect of over 50% in size; further: potency means the concentration at half of the fitted maximal effect
Summary of the method: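 qHTS, HepG2, 600 cells/well, RealTime-Glo (NanoLuc + prosubstrate) added with cells; 5 h preincubation; DMSO compound addition; 37 C; luminescence at 0/8/16/24/32/40 h.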

[16] = qHTS RealTime-Glo MT Cell Viability Assay in HEK293 cells - 32 hour (AID 1224868); further: nearly all actives have a fitted effect of over 50% in size; further: potency means the concentration at half of the fitted maximal effect
Summary of the method: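 Assay medium contained NanoLuc luciferase plus cell-permeant prosubstrate, added with HEK293 cells at 600 cells/well. After 5 h at 37 C/5% CO2 compounds were added; plates stayed at 37 C for 40 h with serial luminescence reads.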

[17] = A CellTox Green Cytotoxicity Assay to monitor cytotoxicity in HEK293 cells - 0 hour (AID 1224869); further: nearly all actives have a fitted effect of over 50% in size
Summary of the method: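 Dead-cell fluorescence measured kinetically: asymmetric cyanine dye, HEK293, 600 cells/well, 5 h settle, 23 nL cpd/DMSO, 37 C, reads 0–40 h every 8 h.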

[18] = qHTS RealTime-Glo MT Cell Viability Assay in HepG2 cells - 40 hour (AID 1224870); further: nearly all actives have a fitted effect of over 50% in size; further: potency means the concentration at half of the fitted maximal effect
Summary of the method: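 Real-time viability: cells seeded at 600 per well together with NanoLuc and cell-permeant prosubstrate, compounds added after 5 h incubation. Luminescence tracked at 0, 8, 16, 24, 32 and 40 h of exposure.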

[19] = target: Nuclear receptor subfamily 1 group I member 3 (Homo sapiens) (UniProt Q14994); test: qHTS assay to identify small molecule antagonists of the constitutive androstane receptor (CAR) signaling pathway (AID 1224838);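 further: HepG2 cells stably expressing hCAR with CYP2B6 luciferase reporter stimulated by CITCO; nearly all actives have a fitted effect of over 40% in size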; further: potency means the concentration at half of the fitted maximal effect
Summary of the method: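 Luminescence from a CYP2B6-2.2kb promoter reporter in hCAR-expressing HepG2 cells reflects CAR signaling. Cells received compounds at 15 concentrations and 50 nM CITCO (final), then incubated 24 h at 37 C/5% CO2.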

[20] = qHTS assay to identify small molecule antagonists of the estrogen related receptor signaling pathway with the pleiotropic PPARgamma coactivator (PGC) from Tox21 10K library - cell viability counter screen (AID 1224840; active means well fitted cell-killing curve with a large enough effect in the repeat runs, not every such curve was filed as active; further: nearly all actives have a fitted effect of over 40% in size)
Summary of the method: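 Cell viability is measured by CellTiter-Fluor fluorescence in PGC/ERR cells that receive compounds after a 6-hour attachment period and are then incubated 17.5 hours at 37 C.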

| Compound | Potency [1] | Potency [2] | Potency [3] | Potency [4] | Potency [5] | Potency [6] | Potency [7] | Potency [8] | Potency [9] | Potency [10] | outcome [11] | Potency [12] | Potency [13] | activity change, positive = activation [14] | Potency [15] | Potency [16] | Potency [17] | Potency [18] | Potency [19] | Potency [20] |
| --- | --- | --- | --- | --- | --- | --- | --- | --- | --- | --- | --- | --- | --- | --- | --- | --- | --- | --- | --- | --- |
| O=C(NCCCN1CCOCC1)c1ccc(Cl)cc1 | inactive | inactive | inactive | inactive | inactive | inactive | inactive | inactive | inactive | inactive | inactive | inactive | inactive | 11.6% [at 42.5 µM] | inactive | inactive | inactive | inactive | – | – |
| CCCCCCOC(=O)CCCCCCCC(=O)OCCCCCC | inactive | inactive | inactive | inactive | inactive | – | – | inactive | inactive | – | inactive | inactive | – | – | inactive | inactive | inactive | inactive | inactive | – |
| C[Si](NC1CCCCC1)(NC1CCCCC1)NC1CCCCC1 | inactive | inactive | inactive | inactive | – | – | – | inactive | 19.5 µM (active) | inactive | – | inactive | – | – | inactive | inactive | inactive | inactive | – | inactive |
| CNC(=S)NC | inactive | inactive | inactive | inactive | inactive | – | – | inactive | 11 µM (active) | inactive | – | inactive | – | – | inactive | inactive | inactive | inactive | – | inactive |
| CCOC(=N)CC(=O)OCC | inactive | inactive | inactive | inactive | inactive | – | – | inactive | 19.5 µM (active) | – | – | inactive | – | – | inactive | inactive | – | inactive | – | inactive |
| CN1C(=O)CC(C)(c2ccccc2)C1=O (centres undefined) | inactive | inactive | inactive | inactive | inactive | – | inactive | inactive | inactive | inactive | inactive | inactive | inactive | 2.7% [at 42.5 µM] | inactive | inactive | inactive | inactive | – | inactive |
| CCCOc1ccc(S(=O)(=O)N2CCN(CC)CC2)cc1-c1nc2c(CC)n(Cc3ccccn3)nc2c(=O)[nH]1 | inactive | inactive | inactive | inactive | inactive | inactive | inactive | inactive | inactive | inactive | inactive | inactive | – | -21.4% | inactive | – | – | inactive | – | inactive |
| CCCCCCCCCOC(C)=O | inactive | inactive | inactive | inactive | inactive | – | – | inactive | inactive | inactive | inactive | inactive | – | – | inactive | inactive | – | inactive | inactive | – |
| O=C(O)c1c(O)c(-c2ccccc2)nc2ccccc12 | inactive | 34.7 µM (active) | inactive | inactive | – | – | – | inactive | – | inactive | inactive | inactive | – | – | inactive | inactive | inactive | inactive | inactive | inactive |
| O=C(Nc1ccc([N+](=O)[O-])cc1)Nc1ccc([N+](=O)[O-])cc1 | inactive | inactive | inactive | inactive | – | – | – | inactive | – | inactive | inactive | – | – | – | – | 7.56 µM (active) | inactive | inactive | – | inactive |
| C=CC(=C)CCCC(C)(C)OC(C)=O | inactive | inactive | inactive | inactive | inactive | – | inactive | inactive | inactive | inactive | inactive | inactive | inactive | -5.77% | inactive | inactive | inactive | inactive | – | inactive |
| CCC(C)=O | inactive | inactive | inactive | inactive | – | inactive | inactive | – | inactive | – | inactive | inactive | inactive | – | inactive | inactive | inactive | inactive | – | inactive |
| O=C(CCCCCCCCC#CI)Oc1ccccc1 | inactive | inactive | inactive | inactive | inactive | – | – | inactive | inactive | – | inactive | inactive | – | – | 6.01 µM (active) | – | – | 2.39 µM (active) | – | inactive |
| CCCCCC=CCC=CCCCCCCCC(=O)OCC | inactive | inactive | inactive | inactive | inactive | – | – | inactive | inactive | 55.2 µM (active) | inactive | inactive | – | – | inactive | inactive | inactive | inactive | – | inactive |
| CCC(C)(O)CCC=C(C)C (centres undefined) | inactive | inactive | inactive | inactive | – | – | – | inactive | inactive | inactive | inactive | inactive | – | – | inactive | inactive | inactive | inactive | – | inactive |
| Cc1ccccc1N1C(=O)c2cc(S(N)(=O)=O)c(Cl)cc2NC1C (centres undefined) | inactive | inactive | inactive | inactive | – | – | – | inactive | inactive | – | – | inactive | – | – | inactive | inactive | inactive | inactive | – | inactive |
| O=C(N/N=C/c1ccc([N+](=O)[O-])o1)c1ccc(O)cc1 | 13.3 µM (active) | inactive | 9.44 µM (active) | 8.41 µM (active) | inactive | – | – | – | inactive | – | – | inactive | – | – | – | – | inactive | – | 8.41 µM (active) | – |
